Results reported in the supplement of paper PMC9262897, “Low-cost anti-mycobacterial drug discovery using engineered E. coli” (Nature Communications, 2022).
Counter-ions that a name gives are not always drawn. ± gives the standard deviation of the averaged measurements.

Experiments:
Experiment in all cases: growth (OD600 after 10 h); higher = more growth (less inhibition)
[1] = system: E. coli TESEC Alr+ wild-type control; details: compound 0.1 mM; raw OD600 reference: median of DMSO wells 0.241, cell-free background 0.041
Description: (§1)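 TESEC Mtb Alr E. coli, or the Alr+ wild-type control, in 384-well plates with Prestwick library compounds at 0.1 mM and 1% DMSO, across arabinose induction levels of 1E3 to 1E7 nM. Growth is read as OD600 after 10 h at 37 °C in triplicate biological replicates.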

E. coli TESEC Mtb Alr [2] = details: compound 0.1 mM
Description: as §1

E. coli TESEC Mtb Asd = details: compound 0.1 mM
Description: (§2)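 TESEC E. coli strains in which the native enzyme is deleted and replaced by arabinose-inducible Mtb Asd, DapB, CysH or TrpD, each grown in its selective medium. Strains were screened against the Prestwick library at 0.1 mM and 1% DMSO in 384-well format at low and high arabinose induction. Growth is read as OD600 after 10 h in triplicate.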

E. coli TESEC Mtb DapB = details: compound 0.1 mM
Description: as §2

[3] = system: E. coli TESEC Alr+ wild-type control; details: compound 0.1 mM; raw OD600 reference: median of DMSO wells 0.49, cell-free background 0.052
Description: (§3)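 TESEC Mtb Alr E. coli (ΔaraC ΔtolC ΔentC Δalr ΔdadX, arabinose-inducible Mtb Alr) or the Alr+ wild-type control strain, grown in defined M9-fructose medium without D-alanine in 96-well plates with Prestwick library compounds at 0.1 mM and 1% DMSO. Low Alr induction is 0.1 µM arabinose and high induction is 10 mM arabinose.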

E. coli TESEC Mtb Alr [4] = details: compound 0.1 mM; remark: listed apart in the source
Description: as §3

[5] = arabinose 1000 nM, raw OD600 reference: median of DMSO wells 0.294, cell-free background 0.041
[6] = arabinose 10000 nM, raw OD600 reference: median of DMSO wells 0.264, cell-free background 0.041
[7] = arabinose 100000 nM, raw OD600 reference: median of DMSO wells 0.201, cell-free background 0.041
[8] = arabinose 1000000 nM, raw OD600 reference: median of DMSO wells 0.193, cell-free background 0.041
[9] = arabinose 10000000 nM, raw OD600 reference: median of DMSO wells 0.146, cell-free background 0.041
[10] = arabinose induction (level): High, raw OD600 reference: median of DMSO wells 0.331, cell-free background 0.041
[11] = arabinose induction (level): Low, raw OD600 reference: median of DMSO wells 0.417, cell-free background 0.041
[12] = arabinose induction (level): High, raw OD600 reference: median of DMSO wells […], cell-free background 0.041
[13] = arabinose induction (level): Low, raw OD600 reference: median of DMSO wells 0.227, cell-free background 0.041
[14] = arabinose 100 nM, raw OD600 reference: median of DMSO wells 0.413, cell-free background 0.052
[15] = arabinose 10000000 nM, raw OD600 reference: median of DMSO wells […], cell-free background 0.052

SMILES	growth [1]	growth (E. coli TESEC Mtb Alr [2]; [5])	growth (E. coli TESEC Mtb Alr [2]; [6])	growth (E. coli TESEC Mtb Alr [2]; [7])	growth (E. coli TESEC Mtb Alr [2]; [8])	growth (E. coli TESEC Mtb Alr [2]; [9])	growth (E. coli TESEC Mtb Asd; [10])	growth (E. coli TESEC Mtb Asd; [11])	growth (E. coli TESEC Mtb DapB; [12])	growth (E. coli TESEC Mtb DapB; [13])	growth [3]	growth (E. coli TESEC Mtb Alr [4]; [14])	growth (E. coli TESEC Mtb Alr [4]; [15])
NCc1ccc(S(N)(=O)=O)cc1 [Mafenide hydrochloride]	0.248 ± 0.0039	0.295 ± 0.021	0.259 ± 0.0097	0.187 ± 0.015	0.177 ± 0.0036	0.14 ± 0.0058	0.358 ± 0.018	0.41 ± 0.044	0.199 ± 0.0035	0.251 ± 0.032	0.418 ± 0.046	0.418 ± 0.0068	0.373 ± 0.018
NCCc1c[nH]cn1 [Histamine dihydrochloride]	0.24 ± 0.012	0.2947 ± 0.0029	0.258 ± 0.0056	0.192 ± 0.019	0.192 ± 0.011	0.139 ± 0.003	0.303 ± 0.062	0.403 ± 0.011	0.193 ± 0.015	0.23 ± 0.0077	0.501 ± 0.067	0.42 ± 0.011	0.312 ± 0.0092
COC(=O)Nc1nc2cc(C(=O)c3cccs3)ccc2[nH]1 [Nocodazole]	0.251 ± 0.0038	0.292 ± 0.018	0.269 ± 0.0045	0.211 ± 0.0085	0.185 ± 0.0053	0.142 ± 0.0038	0.345 ± 0.023	0.415 ± 0.034	0.186 ± 0.0079	0.215 ± 0.044	0.465 ± 0.044	0.419 ± 0.0079	0.382 ± 0.044
CN(C)/N=N/c1[nH]cnc1C(N)=O [Dacarbazine]	0.211 ± 0.0036	0.259 ± 0.0098	0.219 ± 0.012	0.197 ± 0.036	0.136 ± 0.0025	0.151 ± 0.0043	0.278 ± 0.036	0.362 ± 0.12	0.181 ± 0.012	0.213 ± 0.033	0.51 ± 0.11	0.405 ± 0.013	0.296 ± 0.024
CCN(CC)CCNc1ccc(CO)c2sc3ccccc3c(=O)c12 [Hycanthone]	0.0743 ± 0.0024	0.0851 ± 0.0084	0.0559 ± 0.00057	0.1 ± 0.0034	0.0552 ± 0.00075	0.0769 ± 0.0069	0.0901 ± 0.025	0.075 ± 0.0065	0.21 ± 0.027	0.163 ± 0.01	0.377 ± 0.0077	0.365 ± 0.042	0.232 ± 0.033
CCCOc1ccccc1-c1nc2[nH]nnc2c(=O)[nH]1 [Zaprinast]	0.205 ± 0.0049	0.229 ± 0.0072	0.257 ± 0.0057	0.162 ± 0.016	0.173 ± 0.0024	0.138 ± 0.0042	0.268 ± 0.029	0.313 ± 0.046	0.191 ± 0.0075	0.199 ± 0.024	0.507 ± 0.057	0.396 ± 0.0084	0.289 ± 0.0088
CCCCC[C@H](O)/C=C/[C@H]1[C@H](O)CC(=O)[C@@H]1CCCCCCC(=O)O [Alprostadil]	0.215 ± 0.0055	0.284 ± 0.0052	0.23 ± 0.0057	0.176 ± 0.0091	0.163 ± 0.0042	0.126 ± 0.0061	0.243 ± 0.046	0.279 ± 0.082	0.154 ± 0.008	0.177 ± 0.032	0.503 ± 0.07	0.364 ± 0.018	0.299 ± 0.017
